Whole data set: some 33,000 sequences, median “E-score (-0.5 to 0.5)” near -0.016, cut for the highest 2% near 0.31. The list comes from a sample in which the highest values are over-represented; it also holds similar and randomly drawn sequences.
target: Cst6 (UniProt P40535); test: PBM E-score (8-mer binding enrichment) (E-score (-0.5 to 0.5)); higher = stronger / more preferred TF binding; settings: protein concentration: 200 nM; construct: GST-DNA-binding domain
In short: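 Yeast transcription factors carrying a GST tag, as full-length proteins or DNA-binding domains, were produced by PURExpress in vitro transcription/translation. About 100-200 nM protein was applied to universal all-10-mer Agilent arrays, double-stranded by primer extension on fresh or once-stripped slides. Bound protein was detected with fluorescent anti-GST, and scans were normalised with masliner. The Universal PBM Analysis Suite gave each ungapped eight-base word, pooled with its reverse complement, an E-score, a modified Wilcoxon-Mann-Whitney statistic.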

UniProt P40535, sequence (P40535 whole entry, the tested form may be a part): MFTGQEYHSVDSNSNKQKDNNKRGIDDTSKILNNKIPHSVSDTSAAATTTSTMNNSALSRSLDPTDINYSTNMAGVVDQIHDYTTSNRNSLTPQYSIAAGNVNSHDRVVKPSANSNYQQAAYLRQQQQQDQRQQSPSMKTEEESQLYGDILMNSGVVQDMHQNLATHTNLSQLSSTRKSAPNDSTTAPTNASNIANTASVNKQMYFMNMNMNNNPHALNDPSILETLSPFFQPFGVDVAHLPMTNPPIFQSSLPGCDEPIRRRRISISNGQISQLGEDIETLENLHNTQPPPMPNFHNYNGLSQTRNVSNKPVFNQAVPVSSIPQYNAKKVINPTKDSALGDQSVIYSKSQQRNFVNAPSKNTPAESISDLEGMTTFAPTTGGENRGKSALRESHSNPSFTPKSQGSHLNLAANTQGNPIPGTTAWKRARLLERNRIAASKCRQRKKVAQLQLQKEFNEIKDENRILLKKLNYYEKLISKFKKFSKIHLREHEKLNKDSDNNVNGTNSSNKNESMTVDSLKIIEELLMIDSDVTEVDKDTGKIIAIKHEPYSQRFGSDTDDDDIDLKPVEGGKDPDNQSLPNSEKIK

Sequence	PBM E-score
AGTCACGC	-0.07
GGAATGAC	0.255
ACCGGGTG	-0.19
CAACCACC	-0.251
CGAGGCGC	0.188
GAGTCACC	0.0602
AAGCGTCC	-0.0893
CCGTTATA	-0.00095
CTAACGTA	0.281
ACGTACGC	0.229
CAGCCAAC	-0.13
CAATTAGG	0.0223
CCGTAAAG	0.00566
GCTCAATA	0.0653
ATTGCGTC	0.34
ATAATCAT	0.344
CCGTCATC	0.385
CGACAACA	0.243
ACCAAACA	0.277
ACATGGGT	0.00268
CGACGACA	-0.054
AATGATAA	0.347
GAAATCCC	-0.101
AGGGCGTG	-0.115
AGTCACGA	0.0257

Sequence	PBM E-score
GTGCTATA	0.0846
AGGCCGTA	0.0502
TGCTACAA	0.0326
GAGTGACA	0.287
ATACGTAA	0.463
AATAATTG	0.121
GAATGTGC	0.07
ATGACGCC	0.442
ACTCCGCG	-0.0486
ACATGCAT	0.0333
ACATCCAA	0.131
CACTTGGC	-0.08
CCTTCGAG	-0.21
AAACTGAT	0.0925
CTTCTTAC	-0.0252
GTCATTAA	0.394
GCAGGAGA	-0.202
CAGCAGTC	-0.258
ATAACGTG	0.213
TGAGCTCA	0.374
ACGTAAAT	0.385
AATTTTAC	0.326
GTGCTTAA	0.0338
GTCATAGA	0.411
GTCACCAA	0.315

Sequence	PBM E-score
CAAAATTA	0.233
ATATAATA	0.31
TATATACA	0.161
AGCGGCGC	0.107
AGTACTGC	-0.173
GGTGCGTA	-0.062
CCGATTTC	-0.121
AATTATCT	0.161
ACCTCTCA	-0.0889
GATGTCAA	0.245
GCCAACCA	-0.0975
TCGGAAAA	0.113
CGTGCGGC	0.321
CGAAAAGA	0.313
TAAGAACA	0.312
AGGTATGC	0.111
TCACCAAA	0.326
AATCATAC	0.239
CATAGTAA	0.313
TGATGAAA	0.289
ATCCCTCG	-0.263
CTGATGTC	0.287
CGGCTAGA	-0.038
CAGGCATC	-0.213
GAGCAAAA	0.0129

Sequence	PBM E-score
CCTAAGCA	-0.0807
AAGTGACT	0.024
AACGTCTC	-0.0757
ATTCTGGA	0.122
GGGGAGAA	-0.161
CAGACGTA	0.0968
CTCTGAAA	-0.0419
TGTCATAA	0.323
GAAATGAC	0.32
ACGTCACA	0.484
TGCCTAAA	0.0602
CCAGTGCA	-0.185
CAACGTTC	-0.13
CAATGATC	0.095
GTAATATA	0.354
AGATCACT	0.181
GTACCAGA	-0.199
GGGTCGCA	-0.144
AGTAATAA	0.302
AATAAATA	0.39
CGCAGTAG	-0.101
CGTGTGAG	0.0162
CAACGTAC	0.0567
AAACCATG	-0.0483
CTATGGCC	-0.271

Sequence	PBM E-score
CTCGGACC	-0.18
CATCTAAA	0.194
CGAATTAG	0.0675
CATGACAG	0.118
ATTTTATG	0.248
ATTGTTAC	0.348
ATCTTCTC	-0.0503
CGGAAATA	0.155
AGGAGCTG	-0.256
AGGCTGGC	-0.195
AAGTAACG	0.0219
GCCGCCGA	0.0801
ATTACGAG	0.235
GGTCATGA	0.239
GAATAAAA	0.216
AGCAGTGG	-0.048
AGTATTTA	0.171
CGTCATTC	0.467
AGTAATGA	0.247
ACGTACCG	0.0475
GGTCAACC	-0.0743
ACCTGCTA	-0.0708
ATAATATG	0.273
CGTCACGA	0.449
AATCCGAG	-0.0702

Sequence	PBM E-score
CAAACCCC	-0.178
TAATAAAA	0.316
CCAATTGG	-0.0187
ATAAAAAG	0.307
CACGTCTG	0.0582
CGTAAACA	0.262
ACATCATA	0.443
CCGCCGCA	0.0944
ATCGGCAT	0.23
AATAATAA	0.313
AAATTACG	0.336
AATGATTC	0.225
CACAGTGG	-0.124
CCGTAATC	0.0889
ATAATCTA	0.0831
ATGTAAGA	0.339
GTGATGCA	0.383
GTGCGTCA	0.432
ACTTGCCC	-0.215
GTTTAATA	0.202
ATTGTTAG	0.129
ACTACGTC	0.157
CATCATAA	0.291
TATATTAA	0.336
AATTGCGG	-0.0187

Sequence	PBM E-score
GGGGTAAA	0.0414
ATGACAGA	0.243
ATAATCAA	0.16
CCGGCGCC	0.14
ACTCACGA	-0.053
GTCATATA	0.377
CATCGCAG	-0.135
GTAGTGAA	0.0467
CATATATG	0.341
AGTCACAG	-0.0682
GCACGTAA	0.232
ATAATGGA	0.109
AGCGTCCT	-0.276
CTGCTAAG	-0.279
AGAACAAA	0.34
GATAGTAA	0.14
ACGGCGTG	0.314
AGGTAACT	0.106
GGTATTTA	0.0257
CGGCGCCA	0.161
ATTACACA	0.318
CCCATGAC	0.336
CCCGCTCA	-0.0513
ACCGTGAC	0.291
TCACGTAA	0.415

Sequence	PBM E-score
CAGGGAGA	-0.227
AAGTTCAC	-0.0134
ACCGACGA	-0.0237
CAAAGCGA	-0.0448
ACGGGCAC	-0.105
CCGATAAA	0.0173
GTAACCAC	-0.0805
GCGTCAAC	0.335
ACTATCCG	0.0433
CTATCGGA	-0.0998
CTAGACTC	-0.329
ACCGGTCA	-0.0152
CAACACCC	-0.142
TGCGTAAA	0.218
GTAATCTA	0.345
CATTGCCC	-0.241
CAATTACC	0.138
GTCTCCAA	-0.00606
CTGCGTTA	-0.204
GAGCTAAA	-0.0615
AATCACCA	0.169
CATATTAC	0.261
AATTTCGG	0.127
GAAAAAAA	0.258
CGAAAGCA	-0.0132

Sequence	PBM E-score
AAACTCAC	0.0463
GGGTCAGA	-0.219
AGGTCAAT	0.0479
ATGTGGGC	-0.068
AGTATATA	0.348
GGGCTGGA	-0.295
CTCAATGA	0.14
ACGATCAA	0.135
GCCGTGAA	0.184
CGTCGGAC	-0.178
AAATAAAG	0.104
CCAAGCGA	-0.309
AGCACGGC	0.198
CCGTCATA	0.363
ACGGCTCC	0.256
AACGCCGA	0.23
ACGCGTAA	0.129
AGAATGAC	0.354
AAAAGTGT	0.0733
CGATGACG	0.48
CTAATCAA	0.205
TCGAACCA	-0.0349
ATAGATGC	-0.0272
AGGACTGG	-0.203
CATCAAAG	0.0154

Sequence	PBM E-score
AAGGTAAT	0.129
ATTTCAGC	0.00693
CGTCAGAC	0.287
CATGACCG	0.0772
GCTTGATA	0.162
CTCATTAA	0.0741
ATTATGGC	0.0901
ATCTCATG	-0.00941
CCGTAATA	0.176
TTATCCAA	0.162
CATTATCA	0.137
ACTGTCAC	0.141
AGTGACAT	0.459
CCATCACC	0.15
AGGATGAC	0.208
CACGTCAA	0.366
ACGCTCCG	-0.119
AATTATCG	0.316
CCAGTTCA	0.0369
CAGTCATA	0.123
ATTATGTC	0.359
GTCAAGCA	-0.29
CATTGTCC	-0.0804
CAAACGCG	0.0743
ACGTATAA	0.309

Sequence	PBM E-score
ATGTCAAC	0.251
CAACGTAA	0.329
TACATCAA	0.283
CTACGTAA	0.451
AGCGCCGC	0.309
CGGTCATA	0.298
GGAAGAGA	-0.106
GATTTCAA	-0.0222
ACATGACG	0.435
TCACGCAA	0.375
ACACCACG	-0.0337
CCGTGACC	-0.145
AATGATAC	0.316
AATTACAG	0.15
CCATTCTA	-0.0992
CACTTACC	0.0685
CCATGGAA	-0.0645
AGTAAGGA	-0.0515
TTATTAAA	0.264
TAACGTCA	0.489
GGTAATGA	0.213
ATCTCTCG	-0.0585
ATGACACG	0.256
CGGGCCGA	-0.167
GGAACGCA	-0.112

Sequence	PBM E-score
GCGGCACA	0.176
AGTCACCA	0.0433
CCTGCGCG	-0.0722
AAATTAGC	0.153
GAAAGCGC	-0.00012
ATCCAATA	0.222
ACGGCAGA	0.064
CCACGCAA	0.043
CACGTGAC	0.148
AGGTTGAC	0.0459
CAGTGACG	0.435
ACGGCATG	0.126
CACAACCA	0.124
ACGAGGAT	-0.0239
ATCGCGTG	0.0786
AGACGTCC	-0.00823
CGACCTCA	0.0422
TTACGCAA	0.438
CAAATGAC	0.248
CTTATATC	0.291
ACCGACGG	-0.0433
CGATGAAG	0.0389
CCCGCGGC	0.109
ACAATTAT	0.289
ACCGTCCA	-0.185

Sequence	PBM E-score
ACAGGGTC	-0.231
GAAATTGA	0.153
AGAGCCCA	-0.263
CTCATGAC	0.335
GCATCATA	0.339
GTGACGCA	0.471
ATACCATC	0.00666
AAGGATGA	0.0593
ACTGACGC	0.243
ACGCCGAA	0.0504
ACGGCGTA	0.358
CTGCCGCA	0.0518
CACATCAG	-0.0727
AGGGCACT	-0.0161
TCAGGAAA	0.053
CTAGGATA	-0.125
CCTTGGCA	-0.209
ATTACGTC	0.485
AGAGATCA	-0.0737
CGAACGAA	0.0744
AAGAACAC	0.167
ATGACACA	0.349
CGCGGCAC	0.324
ACTGGGCA	-0.16
GGTAATAA	0.247

Sequence	PBM E-score
CATATCCC	0.0321
CGATGAGA	-0.048
GTTATAAA	0.269
ATCGACCA	-0.228
AACATAAT	0.246
GGACATCA	0.188
ATGCCACG	0.00475
ATGTTGGC	-0.0418
ACGCCGAC	0.0423
CGTATTTA	0.358
ACAAGGCG	0.223
CGGCGCCG	0.384
GCACCAAA	0.0915
GGCCCTCA	-0.266
ATAAGAGA	0.217
GCAATGAC	0.3
CAATATGA	0.245
AACATCAT	0.378
ATGCGGCG	0.343
ACAGGCCA	-0.202
GCACTGCC	0.0838
ATCATCAG	0.259
CTTATGTC	0.105
AAGGTGAC	0.243
ACATATTG	0.137
